# In publication PMC4336329 (PLoS ONE, 2015):
# The campaign covered roughly 310,000 compounds. About 14,000 (4.5%) showed an effect of 50% or more. Effects have a minus sign here. This is one part of a sample in which strong results are shown more often than they occur.
# Biological target: human ether-à-go-go-related gene (hERG) potassium channel (human, UniProt Q12809)
# Experiment: primary screen, population patch clamp on CHO cells stably expressing hERG; higher = less effect of the substance
# 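Further: peak tail current of the secondary pulse compared with the same well before compound.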
# human ether-à-go-go-related gene (hERG) potassium channel, sequence (Q12809 whole entry, looked up): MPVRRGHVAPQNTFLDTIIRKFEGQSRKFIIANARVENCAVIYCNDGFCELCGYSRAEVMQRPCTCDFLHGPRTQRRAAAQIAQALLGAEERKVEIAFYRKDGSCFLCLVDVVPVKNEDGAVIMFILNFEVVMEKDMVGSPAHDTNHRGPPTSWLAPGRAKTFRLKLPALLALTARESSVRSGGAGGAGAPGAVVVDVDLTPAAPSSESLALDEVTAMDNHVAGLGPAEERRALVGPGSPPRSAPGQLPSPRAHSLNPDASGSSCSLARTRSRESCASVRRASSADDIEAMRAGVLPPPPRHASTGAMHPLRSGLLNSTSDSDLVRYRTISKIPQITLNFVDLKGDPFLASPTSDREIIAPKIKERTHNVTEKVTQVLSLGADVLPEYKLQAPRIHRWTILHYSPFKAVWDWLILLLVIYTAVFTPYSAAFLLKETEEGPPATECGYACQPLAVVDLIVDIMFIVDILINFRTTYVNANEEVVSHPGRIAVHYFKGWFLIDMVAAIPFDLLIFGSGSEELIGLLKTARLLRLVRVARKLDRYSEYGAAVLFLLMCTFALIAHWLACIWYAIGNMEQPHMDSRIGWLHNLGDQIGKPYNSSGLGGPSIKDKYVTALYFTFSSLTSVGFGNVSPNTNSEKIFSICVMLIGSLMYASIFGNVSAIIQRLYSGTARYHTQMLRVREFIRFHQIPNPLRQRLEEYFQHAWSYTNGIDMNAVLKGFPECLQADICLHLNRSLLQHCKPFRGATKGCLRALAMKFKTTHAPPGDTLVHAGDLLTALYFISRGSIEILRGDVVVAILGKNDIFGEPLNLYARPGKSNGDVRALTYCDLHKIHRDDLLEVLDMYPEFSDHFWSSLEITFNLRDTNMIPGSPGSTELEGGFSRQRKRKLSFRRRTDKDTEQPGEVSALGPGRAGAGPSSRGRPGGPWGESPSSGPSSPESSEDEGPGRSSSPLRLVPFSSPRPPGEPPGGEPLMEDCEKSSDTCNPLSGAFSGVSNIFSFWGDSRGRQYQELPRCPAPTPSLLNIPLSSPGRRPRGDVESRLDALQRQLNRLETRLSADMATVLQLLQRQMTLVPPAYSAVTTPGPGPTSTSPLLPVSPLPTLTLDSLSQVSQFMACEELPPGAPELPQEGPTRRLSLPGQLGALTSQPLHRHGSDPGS
row,Compound,"hERG current change (%, negative = inhibition) at 10uM [%]"
1,Cc1ccc(CN2CCN(Cc3cccn3-c3ccccn3)CC2CCO)o1 (centres unmarked),-66.1
2,CN1CCc2nc(SCc3ccc(Cl)cc3)c(C#N)c(-c3cccs3)c2C1,-66.2
3,COc1ccc2c(c1)O[C@@]1(CCCC[C@@H]1C)CC2=O,-1.09
4,CC(=O)Nc1ccccc1NC(=O)C/C(C)=N/NC(=O)c1ccccn1,16.1
5,CCOc1ccc(N(C)S(=O)(=O)c2ccc3[nH]cc(C(=O)NCCCOC)c(=O)c3c2)cc1,3.51
6,O=C1c2cccc3cccc(c23)C(=O)N1OS(=O)(=O)c1ccc(Br)cc1,24.2
7,O=C(N/C(=C\c1cccs1)C(=O)N1CCCCCC1)c1ccccc1,-32.3
8,COc1ccc(NC(=O)CSc2nc3c(c(-c4cccs4)c2C#N)CN(C)CC3)cc1OC,1.65
9,COc1ccc(-c2nc(CSCC(=O)N3CCC(C(N)=O)CC3)c(C)o2)cc1OC,-0.184
10,Cl.OCCNc1nc(N2CCN(Cc3ccccc3)CC2)nc2ccccc12,-68.3
11,COc1ccc(-c2nn(CCC(=O)O)cc2/C=C/C(=O)O)cc1[N+](=O)[O-],5.53
12,O=C(CCC(=O)c1ccc(Cl)s1)Nc1ncccc1O,-28.2
13,Brc1cc(Br)c2ncnc(N3CCCCC3)c2c1,-11.8
14,Cc1ccccc1CN1C(=O)c2ccccc2Sc2ccc(C(=O)NCCN3CCOCC3)cc21,-69.6
15,CCN(CC)C(=O)Cn1cc(C(=O)C(=O)N2CCN(c3ccc(OC)cc3)CC2)c2ccccc21,16.1
16,CC(NS(C)(=O)=O)C(c1cccs1)N1CCN(c2ccccc2F)CC1 (centres unmarked),6.04
17,O=C(O)c1cc2nc(-c3ccccc3)cc(-c3ccccc3)n2n1,6.39
18,Cc1ccc(CNC(=O)c2cc(-c3ccccc3C)n(CC3CC(c4cccc([N+](=O)[O-])c4)=NO3)n2)cc1 (centres unmarked),13.6
19,COc1ccc(CC(=O)NCC2CCCN(Cc3cccc(SC)c3)C2)cc1 (centres unmarked),-34.6
20,CCOC(=O)N1CCN(C(=O)CSCC(=O)Nc2nc(-c3ccc(C)cc3)cs2)CC1,-14.1
21,COc1ccccc1C(=O)NCCC(=O)N1CCN(c2cccc(C(F)(F)F)c2)CC1,-21.7
22,COc1ccc(/C=C2\S/C(=N/S(=O)(=O)c3cccs3)NC2=O)cc1,8.45

row,Compound,"hERG current change (%, negative = inhibition) at 10uM [%]"
1,CNC(=O)CSc1nnc(-c2ccncc2)n1Cc1ccccc1,9.26
2,Cc1ccc(C(=O)NNC(=O)CCN2C(=O)C3CCCCC3C2=O)cc1 (centres unmarked),-5.88
3,C=CCn1c(SCC(=O)N2CCN(CCO)CC2)nc2sc3c(c2c1=O)CCC3,-20.9
4,COc1ccc(C(=O)Nc2ccnn2C2CCN(C(=O)c3cccnc3)CC2)cc1,12.3
5,COc1ccccc1OCC(O)CN1CCN(CC(=O)Nc2c(C)cccc2C)CC1 (centres unmarked),-18.6
6,Cc1cccc(NC(=O)c2ccco2)c1C,22.4
7,O=C(NCc1ccccc1)c1ccc(CS(=O)(=O)Cc2ccccc2F)o1,-5.62
8,C=CCN1C(=O)C2(C(C(=O)c3ccc(C)o3)=C(O)C(=O)N2CCCN2CCOCC2)c2ccccc21 (centres unmarked),3.04
9,CN1CCN(C(=O)C2=C[C@@H](C3CC3)C[C@@H](OCc3ccc(CO)cc3)O2)CC1,16.5
10,Cc1cccc(Nc2nc(N)nc(CN3CCN(c4ccccc4)CC3)n2)c1,-54.5
11,CCn1c(SCC(=O)Nc2ncc(C(F)(F)F)cc2Cl)nnc1-c1ccccc1,-12.6
12,Cc1ccc(S(=O)(=O)N2c3ccccc3CC2C)cc1 (centres unmarked),13.4
13,CCOc1cc(/C=C2/N=C(c3ccc4c(c3)OCO4)OC2=O)ccc1OC(C)=O,9.87
14,COc1cc(C(=O)NCCOc2cc(C)cc(C)c2)c(Br)c(OC)c1OC,-18.4
15,O=c1[nH]cnc2c1nc(SCc1ccccc1)n2C1OC(CO)C(O)C1O (centres unmarked),-2.32
16,CC(=O)Nc1cc(C(=O)N2CCC3(CC2)OCCO3)ccc1Sc1ccc(F)cc1,2.37
17,COc1ccc2nc(SC)cc(C)c2c1,16.5
18,Cc1[nH]c(=O)[nH]c1C(=O)CCCCC(=O)OCC(=O)Nc1ccccn1,12.3
19,CN(Cc1cnccn1)C(=O)C1CCC(=O)N(CCc2ccc(Cl)cc2)C1 (centres unmarked),-67.9
20,COCCn1c(SCC(=O)Nc2cc(C(C)(C)C)nn2-c2ccccc2)nnc1-c1ccncc1,-60
21,CCc1ccc(Nc2n[n+](-c3ccccc3)c(-c3ccc(OC)c(Br)c3)s2)cc1.[Cl-],-44
22,Cc1cc(C)c(OCC(=O)Nc2cccc(O)c2)cc1C,10.9
